Experimental findings from PubChem BioAssay AID1220 (Sanford-Burnham Center for Chemical Genomics, 2008) are described below.

Several values for one entry are separate records, joined by “and”; a condition that tells them apart may be missing. Equal values may be shown once. Screen size: about 190,000 compounds; about 1,300 (0.68%) were called active. Rule as the data show it: active = inhibition above about 50%; inactive = the rest. Shown is part of a subset that was picked to be rich in actives.

Chain of Mannose-6-phosphate isomerase (Homo sapiens) (P34949 whole entry, looked up): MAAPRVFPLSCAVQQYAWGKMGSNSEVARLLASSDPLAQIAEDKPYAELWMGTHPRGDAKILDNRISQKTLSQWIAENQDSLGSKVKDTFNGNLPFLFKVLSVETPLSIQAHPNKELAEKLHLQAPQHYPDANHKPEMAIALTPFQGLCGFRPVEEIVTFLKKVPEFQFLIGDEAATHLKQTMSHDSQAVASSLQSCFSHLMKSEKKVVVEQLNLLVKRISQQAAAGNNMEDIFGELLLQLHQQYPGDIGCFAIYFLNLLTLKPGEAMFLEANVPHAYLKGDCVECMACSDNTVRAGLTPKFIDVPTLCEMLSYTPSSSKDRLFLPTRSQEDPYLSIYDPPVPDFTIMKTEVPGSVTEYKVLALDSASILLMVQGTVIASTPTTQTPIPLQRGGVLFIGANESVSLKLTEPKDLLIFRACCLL

This assay has as its target Mannose-6-phosphate isomerase (Homo sapiens) (UniProt P34949). The experiment in a line: MPI inhibition at elevated mannose 6-phosphate – biochemical, fluorescence intensity, high mannose 6-phosphate, primary screen (AID 1220). The conditions noted are these: recombinant PMI enzyme, coupled fluorescence intensity; at 20 µM; stronger effect = higher value.
Usually inhibition stands for the drop in the measured response relative to a control, in per cent. On to `Cc1nc(C#N)c(N/N=C/c2c(F)cccc2Cl)o1`, for which the inhibition is 53.3% (active). The value for `COc1ccc2nc(N3CCCC3)c(C#N)cc2c1` was -5.8% (inactive). Consider `COC(=O)CCCCC1SCC2NC(=O)NC21` (configuration not stated), for which the inhibition is -4.5% (inactive). For `O=C(Cc1ccccc1[N+](=O)[O-])Nc1ccc2c(c1)OCO2`, the inhibition is 0% (inactive). For `CCCN1CCN(CCCNC(=O)CCn2nc(-c3ccccc3)ccc2=O)CC1`, the inhibition is -12.2% (inactive). The result for `COc1cc(C2Nc3ccc4ncccc4c3C3=C2C(=O)CCC3)cc(OC)c1OC` (configuration not stated) reads 52.8% (active); that for `O=C(NCc1ccccc1)C1=C[C@@H](c2ccc(Br)cc2)C[C@@H](OCCCCO)O1`, 60.5% (active). The result for `Cc1ccc2cccc(OCC(=O)Nc3ccc4c(c3)OCO4)c2n1` reads 15.2% (inactive); that for `COc1cccc(N=Cc2c[nH][nH]c2=O)c1`, 16.7% (inactive). The result for `O=C(NCc1ccc2c(c1)OCO2)Nc1ccc2nsnc2c1` reads 26.7% (inactive).

`Oc1c(CN2CCCCC2)cc(COCc2ccccc2)c2cccnc12`: the inhibition is 23.4% (inactive).

For the compound `COCCn1c(N)c(C(=O)NCC2CCCO2)c2nc3ccccc3nc21` (configuration not stated), the inhibition was 71.5% (active). Take `COCCn1c(N)c(C(=O)NCc2cccs2)c2nc3ccccc3nc21`: the inhibition is 62.5% (active). The result for `COc1ccc(N(C(=O)Cn2nnc3ccccc32)C(C(=O)NC(C)(C)C)c2ccc(OC)c(O)c2)cc1` (configuration not stated) reads -4% (inactive). The value for `Cc1cc(C(=O)COc2cccnc2[N+](=O)[O-])c(C)n1Cc1cccs1` was 64.4% (active).

As to `Cc1nc2cc(C)c(C)cc2s1`, the inhibition was -8.8% (inactive). The value for `CCOC(=O)Cn1c2ccc(C)cc2c2nc(C)sc21` was 26.1% (inactive); that for `O=C(NC1CCCC1)C(c1cc2c(cc1[N+](=O)[O-])OCO2)N1CCCC1` (configuration not stated) was 23.9% (inactive). The result for `O=C(COS(=O)c1ccccc1)Nc1cc(Cl)ccc1N1CCOCC1` (configuration not stated) reads 8.4% (inactive). The result for `CC(=O)N1C(C)(C)CC(=NOS(=O)(=O)c2ccccc2)CC1(C)C` reads -21.1% (inactive); that for `c1cnc2c(c1)ccc1cccnc12`, -13% (inactive) and -7.3% (inactive). As for `CC1(C)CC2CC(C)(CN2C(=O)COc2cccc3ccccc23)C1` (configuration not stated), the inhibition was 2.7% (inactive).

With `O=C(NC(=S)Nc1cnc2ccccc2c1)c1ccccc1`, the inhibition is 10.3% (inactive). The value for `O=c1cc(CN2CCN(c3ccccn3)CC2)nc2sccn12` was 9.8% (inactive); that for `O=C(OCC(=O)N1CCCC1)c1ccccc1OCc1ccccc1` was 4.1% (inactive). The result for `COc1cccc(C(=O)C2CCCN(C(=O)c3cccc(C#CC(C)(C)O)c3)C2)c1` (configuration not stated) reads 13% (inactive); that for `O=C(Cn1ccc([N+](=O)[O-])n1)N1CCc2ccccc21`, 6.2% (inactive); that for `CCOC1(NC(=O)c2ccccc2)C(C)=CC(=O)C=C1C`, 49.2% (inactive). The result for `Cc1nn(-c2ccccn2)c2c1C(=O)C(Br)CC2` (configuration not stated) reads 72.9% (active); that for `COc1ccc(C(=O)Nc2nc3c(s2)Cc2cc(OC)ccc2-3)cc1`, 26.8% (inactive).

Take `Cc1c(C(=O)Nc2cccc3cccnc23)oc2ccccc12`: the inhibition was -0.2% (inactive). For the compound `OCc1ccc(O)c2ncccc12`, the inhibition was 28.8% (inactive).

Turning to `COC(=O)c1nnn(-c2nc(N3CCOCC3)nc(N3CCOCC3)n2)c1C`, the inhibition was 8.7% (inactive). The result for `CN(C)N1C(N)=C(C#N)C(c2cccs2)C2=C1CCCC2=O` (configuration not stated) reads 33.2% (inactive); that for `CCOC(=O)c1c(-c2ccc(C)o2)csc1NC(=O)CN1CCCCC1`, 20.2% (inactive). The value for `N#Cc1ccccc1S(=O)(=O)N1CCN(CC(O)c2ccccc2)CC1` (configuration not stated) was -12.7% (inactive). Regarding `N#CC1=C(N)OC2=C(C(=O)CCC2)C1c1ccsc1` (configuration not stated), the inhibition is -1.2% (inactive). The result for `COc1ccc2ccccc2c1C1CC(=O)N2CN(C3CCCCC3)CSC2=C1C#N` (configuration not stated) reads 52.1% (active).

Take `COc1cc(C(=O)ON=C2C=C(C)C(=O)C(C)=C2)cc(OC)c1OC`: the inhibition was 59.8% (active).

In the case of `Cc1ccc(N=Cc2ccc(N(C)C)cc2)cc1C`, the inhibition is 10% (inactive). The result for `COc1ccccc1N=C(C)C1=C(O)CSC1=O` reads 54.1% (active). The result for `CCC(C)N(C(=O)CSc1nc(-c2ccccc2)cs1)C1CCS(=O)(=O)C1` (configuration not stated) reads 3.2% (inactive); that for `O=[N+]([O-])c1ccccc1-c1ccc(/C=N/n2cnnc2)o1`, 51.1% (active). The result for `Cc1ccc(N2CSC3=C(C#N)C(c4cccs4)CC(=O)N3C2)cc1` (configuration not stated) reads -74.9% (inactive); that for `O=C(O)[C@H]1CCCC[C@H]1C(=O)Nc1cc([N+](=O)[O-])ccc1F`, -7.1% (inactive); that for `Cc1ccc(N=Cc2cc3c(cc2O)OC(N)=C(C#N)C3c2ccccc2)cc1` (configuration not stated), 10.5% (inactive).

In the case of `O=C(C/C=N\OCc1ccc(Cl)cc1Cl)Nc1ccccc1`, the inhibition is 15.2% (inactive). The result for `CC(C)CNC(=S)N(Cc1ccco1)Cc1cc2cc3c(cc2[nH]c1=O)OCCO3` reads 12.4% (inactive); that for `CC(=O)N(c1c(C)n(C)n(-c2ccccc2)c1=O)C1(C(=O)NC2CCCCC2)CCCCC1`, 1.3% (inactive); that for `O=[N+]([O-])c1ccc(N2CCOCC2)cc1N1CCCCC1`, -3.2% (inactive). The result for `COc1ccc2nc(N3CCC(O)CC3)c(C#N)cc2c1` reads 51.2% (active); that for `Cc1cnc(NC(=O)CC2CCCC2)s1`, -13.1% (inactive).

For `CCNc1nc(Oc2ccc(C(=O)OCC)cc2)nc(N2CCOCC2)n1`, the inhibition is 10% (inactive). The value for `CC1=C(C#N)C(=O)NC(=O)/C1=C\c1ccc(-c2ccc(C)cc2[N+](=O)[O-])o1` was 48.6% (inactive); that for `Cc1ccc2cc(C=O)c(N(C)C)nc2c1` was 8.2% (inactive); that for `CN(C)CC/C=C1\c2ccccc2Sc2ccc(Cl)cc21` was -12.5% (inactive).

For `O=C1C=C(N(CCO)Cc2ccccc2)c2ccccc2C1=O`, the inhibition is 64.6% (active).

Consider `O=C1c2ccccc2C(=O)N1Cc1nc(-c2ccccc2)no1`, for which the inhibition was -1.3% (inactive). As to `O=C(Nc1cccn(Cc2c(F)cccc2Cl)c1=O)NC1CCCCC1`, the inhibition was 17.3% (inactive).

Consider `CC(=O)c1cccc(N2C(=NC(=O)C(C)C)SC3CS(=O)(=O)CC32)c1` (configuration not stated), for which the inhibition was 10.5% (inactive). The value for `C/C(CCc1ccco1)=N/NC(=O)CCC(=O)Nc1ccc(Br)cc1` was 7.1% (inactive). The value for `CCN1C/C(=C/c2ccc(OC)c(O)c2)C(=O)/C(=C/c2ccc(OC)c(O)c2)C1` was 36.6% (inactive). The result for `CCOc1cc(N2CCOCC2)c(OCC)cc1NC(=O)CSc1nccc(C)n1` reads 19.5% (inactive); that for `O=C1C(Cl)=C(Nc2ccccc2)C(=O)c2ccccc21`, 52.5% (active).

On to `COc1cc(C2C(C#N)=C(N)OC3=C2C(=O)CC(C)(C)C3)c([N+](=O)[O-])cc1OC` (configuration not stated), for which the inhibition is 49.6% (inactive). The value for `COc1ccc(S(=O)(=O)NCCCCNS(=O)(=O)c2ccc(OC)cc2)cc1` was 1.1% (inactive); that for `Oc1cccc2cc3cccc(O)c3c(O)c12` was -119% (inactive); that for `Cc1cc(Cl)ccc1NC(=O)Cn1cncn1` was 62.6% (active). The value for `COc1ccc(S(=O)(=O)N(CC(=O)N2CCN(c3ccccc3OC)CC2)c2ccccc2)cc1` was 13.1% (inactive). As to `Nc1ccc(N2CCCCC2)cc1N1CCCCC1`, the inhibition is 46.4% (inactive). The value for `Cc1nc(-c2ccccc2)cn(O)c1=O` was 65.6% (active); that for `O=C1N/C(=C/c2ccc(N3CCOCC3)o2)C(=O)N1c1cccc(Cl)c1` was 15.3% (inactive); that for `O=C1c2ccccc2C(=O)c2cc(S(=O)(=O)Nc3ccccc3)ccc21` was 60.3% (active).

In the case of `O=C(O)C1CN(c2ncccc2[N+](=O)[O-])C1`, the inhibition is 26.1% (inactive). The value for `Cc1ccc(OCC(=O)N/N=C\c2cn(C)c3ccccc23)c([N+](=O)[O-])c1` was 14% (inactive). The result for `Cc1cc(C(=O)COc2cccnc2[N+](=O)[O-])c(C)n1-c1ccccc1` reads 53.3% (active); that for `NC(=O)COC(=O)c1cccc(NS(=O)(=O)/C=C/c2ccccc2)c1`, 4.6% (inactive).

For the compound `CC(=O)N(C)c1ccc(NC(=S)Nc2ccccc2)cc1`, the inhibition is 2.5% (inactive). The value for `Cc1nc2ccc(NC(=S)N3CCN(c4ccccn4)CC3)cc2nc1C` was 18.3% (inactive). The result for `Cc1cc(=S)cc(C)n1CCO` reads -138% (inactive); that for `COc1ccc(CNC(=S)Nc2cccc(C)c2)cc1`, 7.5% (inactive).

`COc1ccc(/C(=C/Nc2cccc(Br)c2)C(C)=O)cc1OC`: the inhibition is 4.4% (inactive). The value for `Cc1[nH]n(-c2ccccc2)c(=O)c1/C=N/O` was 5.9% (inactive); that for `COc1cc(C)c(Cl)cc1S(=O)(=O)NCCCN1CCOCC1` was 2% (inactive); that for `O=C(c1ccc(Cl)cc1)c1c[nH]c(C(=O)NNc2cccc(Cl)n2)c1` was 4.5% (inactive).

As to `CCOC(=O)C1=C(C)NC(C)=C(C(=O)OCC)C1C(=O)OCC(=O)c1ccc2c(c1)OCCO2`, the inhibition is 14.5% (inactive). The value for `CCOC(=O)c1cc2c(ccn2C)n1Cc1ccccc1C` was 22.3% (inactive); that for `CC(=O)Nc1ccc(NC(=O)c2cccc3c2-c2ccccc2C3=O)cc1` was -2.8% (inactive). The result for `Cc1ccc(S(=O)(=O)c2c(N)n(NC(=O)c3ccco3)c3nc4ccccc4nc23)cc1` reads -41.3% (inactive); that for `CC1Oc2ccccc2C=C1/C=C1/SC(N2CCOCC2)=NC1=O` (configuration not stated), 26.6% (inactive). Regarding `COc1cc(CNc2ccc(O)cc2)cc(Br)c1OCc1ccccc1F`, the inhibition is 57.4% (active). The value for `COc1ccccc1/C=N/Nc1cc(N(C)C)nc(N(C)C)n1` was 63.4% (active); that for `CC1CCCCC1NCC(=O)NCc1ccc(F)cc1` (configuration not stated) was -10.5% (inactive). The value for `COc1ccc(S(=O)(=O)N(CC(C)C)CC(C)C)c2cccnc12` was 10.4% (inactive); that for `COc1ccc(Cl)c(NC(=O)Cn2nnc(-c3ccccc3N)n2)c1` was -3.6% (inactive); that for `N#CC1=C2SCN(Cc3ccccc3)CN2C(=O)CC1c1ccc2c(c1)OCO2` (configuration not stated) was 47.4% (inactive). The result for `CC(=O)N1CCCN(Cc2cn(-c3ccc(C)cc3)nc2-c2cccc(C)c2)CC1` reads 9.1% (inactive); that for `Cc1oc(/N=C/c2cccc3ccccc23)c(C#N)c1C`, 20.1% (inactive); that for `COc1ccc(NC(=O)c2cc3c(=O)n4ccccc4nc3n2C)c(OC)c1`, 6.3% (inactive). For the compound `CCN(CC)c1ccc(NS(=O)(=O)c2ccc3c(c2)oc(=O)n3C)c(C)c1`, the inhibition was 23.7% (inactive). The value for `CCCn1c(=N)c(C(=O)NCC2CCCO2)cc2c(=O)n3cccc(C)c3nc21` (configuration not stated) was 13.9% (inactive). The value for `CCOC(=O)c1c(-c2ccsc2)csc1N` was 59.8% (active).
